Test results from PubChem BioAssay (EPA / NIEHS).
Results filed as inconclusive are left out. The source holds several records for some structures; these can differ, active in one and inactive in another. Activity calls are given as the source filed them. The calls were made as follows, unless noted: active = hit-call score of the fitted dose curve at least 0.9, where 1 is the maximum; inconclusive = response in the unintended direction; inactive = score below 0.9.

How the values were obtained:
[1] = target: human Dopamine Transporter (DAT), SLC6A3 (gene 6531) (UniProt Q01959); test: NVS_TR_hDAT: NovaScreen (NVS) Transporter Assay for human Dopamine Transporter (DAT) (AID 2283374);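 also: activity means loss of bound radioligand signal relative to DMSO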
Sequence of human Dopamine Transporter (DAT), SLC6A3 (gene 6531) (Q01959 whole entry, looked up): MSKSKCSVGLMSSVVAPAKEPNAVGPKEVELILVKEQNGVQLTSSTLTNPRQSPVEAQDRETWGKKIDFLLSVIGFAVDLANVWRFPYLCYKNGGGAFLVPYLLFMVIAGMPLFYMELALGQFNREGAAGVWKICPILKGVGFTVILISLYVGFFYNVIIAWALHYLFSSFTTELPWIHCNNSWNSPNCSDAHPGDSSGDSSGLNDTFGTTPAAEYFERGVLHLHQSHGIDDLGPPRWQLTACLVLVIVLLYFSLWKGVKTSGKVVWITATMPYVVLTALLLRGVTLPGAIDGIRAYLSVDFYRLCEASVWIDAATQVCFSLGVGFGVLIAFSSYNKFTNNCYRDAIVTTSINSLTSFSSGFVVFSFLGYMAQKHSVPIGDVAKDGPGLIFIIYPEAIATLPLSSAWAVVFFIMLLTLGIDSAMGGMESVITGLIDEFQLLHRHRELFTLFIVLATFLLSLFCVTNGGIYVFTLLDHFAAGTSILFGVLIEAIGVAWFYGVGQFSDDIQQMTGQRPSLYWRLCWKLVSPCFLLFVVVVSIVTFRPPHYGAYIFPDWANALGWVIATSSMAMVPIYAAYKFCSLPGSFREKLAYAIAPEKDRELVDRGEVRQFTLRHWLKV
In short: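 hDAT membranes + tritiated/iodinated radioligand, competitive displacement; 1 h; filter scintillation readout. Single conc 25 uM (duplicate), then conc-response for actives. DMSO = negative control.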

[2] = target: human Norepinephrine Transporter (NET), SLC6A2 (gene 6530) (UniProt P23975); test: NVS_TR_hNET: NovaScreen (NVS) Transporter Assay for human Norepinephrine Transporter (NET) (AID 2283377);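 also: cell-free membrane protein extracted from CHO cells expressing human NET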
In short: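 CHO cell extracts expressing the transporter; tritiated or iodinated tracer displaced competitively; filtration plus scintillation readout at 1 h. Single-point duplicates at 25 uM, concentration series for follow-up; activity = signal drop relative to DMSO.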

[3] = target: mouse Estrogen Receptor alpha (Era), Esr1 (gene 13982) (UniProt P19785); test: NVS_NR_mERa: NovaScreen (NVS) Nuclear Receptor Binding Assay for mouse Estrogen Receptor alpha (Era) (AID 2283378);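 also: hit means loss of bound radioligand signal relative to DMSO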
Sequence of mouse Estrogen Receptor alpha (Era), Esr1 (gene 13982) (P19785 whole entry, looked up): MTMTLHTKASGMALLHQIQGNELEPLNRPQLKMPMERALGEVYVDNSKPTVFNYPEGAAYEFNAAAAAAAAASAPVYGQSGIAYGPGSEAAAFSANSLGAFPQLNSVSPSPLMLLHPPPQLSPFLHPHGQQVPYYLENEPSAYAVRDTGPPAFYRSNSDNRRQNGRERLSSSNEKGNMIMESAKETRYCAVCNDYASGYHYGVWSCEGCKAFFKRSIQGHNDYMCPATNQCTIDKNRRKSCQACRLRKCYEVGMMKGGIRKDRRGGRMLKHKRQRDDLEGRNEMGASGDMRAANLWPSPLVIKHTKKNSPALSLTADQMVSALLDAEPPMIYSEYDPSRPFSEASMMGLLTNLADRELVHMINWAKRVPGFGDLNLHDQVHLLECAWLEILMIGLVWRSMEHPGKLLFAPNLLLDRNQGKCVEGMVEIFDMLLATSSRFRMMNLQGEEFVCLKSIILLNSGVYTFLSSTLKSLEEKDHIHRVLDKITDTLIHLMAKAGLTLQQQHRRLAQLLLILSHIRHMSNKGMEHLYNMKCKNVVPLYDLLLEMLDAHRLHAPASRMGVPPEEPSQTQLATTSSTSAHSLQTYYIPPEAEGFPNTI
In short: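 Measurements come from scintillation counting after filtration, taken 18 hours after chemicals were added to a cell-free mouse Era preparation with radioligand. Screening was duplicate at 25 uM, with concurrent positive and negative controls and confirmatory concentration series for actives.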

[4] = target: Agonist Androgen Response Element (ARE), AR (gene 367) (UniProt P10275); test: OT_AR_ARELUC_AG_1440: Odyssey Thera (OT) 24-hour CHO-K1 Luciferase Assay for Agonist Androgen Response Element (ARE) (AID 2283379)
Sequence of Agonist Androgen Response Element (ARE), AR (gene 367) (P10275 whole entry, looked up): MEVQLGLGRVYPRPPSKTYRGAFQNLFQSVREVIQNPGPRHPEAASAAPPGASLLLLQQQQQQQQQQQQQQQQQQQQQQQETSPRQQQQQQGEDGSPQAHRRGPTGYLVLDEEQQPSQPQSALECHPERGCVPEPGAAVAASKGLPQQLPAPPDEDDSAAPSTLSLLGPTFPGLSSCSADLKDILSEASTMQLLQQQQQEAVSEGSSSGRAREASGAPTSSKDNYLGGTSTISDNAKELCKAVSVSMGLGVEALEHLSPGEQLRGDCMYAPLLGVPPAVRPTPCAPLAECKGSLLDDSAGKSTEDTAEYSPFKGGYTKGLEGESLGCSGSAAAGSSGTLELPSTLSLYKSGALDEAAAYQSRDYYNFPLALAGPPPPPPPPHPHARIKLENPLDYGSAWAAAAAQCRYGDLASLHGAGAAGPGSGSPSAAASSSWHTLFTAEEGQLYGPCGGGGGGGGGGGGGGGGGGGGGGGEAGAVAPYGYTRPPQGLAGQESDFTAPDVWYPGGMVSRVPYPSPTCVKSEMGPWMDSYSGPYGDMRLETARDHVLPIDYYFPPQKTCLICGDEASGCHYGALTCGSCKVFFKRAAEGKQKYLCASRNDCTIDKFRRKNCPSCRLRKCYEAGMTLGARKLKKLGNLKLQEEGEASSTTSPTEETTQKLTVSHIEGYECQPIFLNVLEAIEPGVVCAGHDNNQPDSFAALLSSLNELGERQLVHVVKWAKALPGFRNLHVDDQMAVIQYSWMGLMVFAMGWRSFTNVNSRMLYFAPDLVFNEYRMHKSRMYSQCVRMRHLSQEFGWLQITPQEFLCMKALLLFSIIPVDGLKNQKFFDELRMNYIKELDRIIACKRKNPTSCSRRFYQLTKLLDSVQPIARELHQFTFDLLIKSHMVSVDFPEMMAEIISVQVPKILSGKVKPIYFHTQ
In short: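 Gain-of-signal reporter endpoint: cells (CHO-K1, hamster) are treated 24 h, luciferin/ATP reagent added, and luminescence compared with DMSO baseline.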

[5] = target: Estrogen receptor beta (Homo sapiens) (UniProt Q92731); test: OT_ER_ERbERb_1440: Odyssey Thera (OT) 24-hour HEK293T Protein-Complementation Assay for Estrogen Receptor-beta/-beta Homodimer (AID 2283380);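 also: scored as signal increase over DMSO baseline for both agonists and antagonists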
Sequence of Estrogen receptor beta (Homo sapiens) (Q92731 whole entry, looked up, the tested form may be a part): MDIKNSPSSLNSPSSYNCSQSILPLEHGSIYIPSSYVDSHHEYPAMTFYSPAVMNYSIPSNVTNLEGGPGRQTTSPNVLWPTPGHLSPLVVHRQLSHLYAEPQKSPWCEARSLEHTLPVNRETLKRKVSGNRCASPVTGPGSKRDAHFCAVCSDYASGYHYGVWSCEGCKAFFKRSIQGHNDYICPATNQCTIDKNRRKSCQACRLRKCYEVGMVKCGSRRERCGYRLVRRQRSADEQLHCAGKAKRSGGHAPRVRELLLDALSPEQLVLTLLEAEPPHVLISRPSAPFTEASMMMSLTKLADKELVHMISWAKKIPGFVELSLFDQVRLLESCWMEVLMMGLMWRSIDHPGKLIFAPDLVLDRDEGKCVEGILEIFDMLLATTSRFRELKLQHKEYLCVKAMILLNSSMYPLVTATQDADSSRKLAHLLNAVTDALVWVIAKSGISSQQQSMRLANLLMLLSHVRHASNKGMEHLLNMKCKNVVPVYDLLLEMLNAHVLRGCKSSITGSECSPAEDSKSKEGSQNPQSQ
In short: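 HEK293T cells stably expressing ER beta LBD (aa 310-547) homodimer fragment-complementation reporter, dosed 24 h. Cells formaldehyde-fixed, Draq5-stained; gain in nuclear (agonist) or nuclear plus cytoplasmic (antagonist) fluorescence versus DMSO read by laser scanning cytometry.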

[6] = target: Estrogen receptor (Homo sapiens) (UniProt P03372); test: OT_ERa_GFPERaERE_0480: Odyssey Thera (OT) 8-hour HeLa Transcription Induction Assay for Estrogen Receptor (AID 2283381; active = hit-call score of the fitted dose curve at least 0.9, where 1 is the maximum; inactive = score below 0.9)
Sequence of Estrogen receptor (Homo sapiens) (P03372 whole entry, looked up): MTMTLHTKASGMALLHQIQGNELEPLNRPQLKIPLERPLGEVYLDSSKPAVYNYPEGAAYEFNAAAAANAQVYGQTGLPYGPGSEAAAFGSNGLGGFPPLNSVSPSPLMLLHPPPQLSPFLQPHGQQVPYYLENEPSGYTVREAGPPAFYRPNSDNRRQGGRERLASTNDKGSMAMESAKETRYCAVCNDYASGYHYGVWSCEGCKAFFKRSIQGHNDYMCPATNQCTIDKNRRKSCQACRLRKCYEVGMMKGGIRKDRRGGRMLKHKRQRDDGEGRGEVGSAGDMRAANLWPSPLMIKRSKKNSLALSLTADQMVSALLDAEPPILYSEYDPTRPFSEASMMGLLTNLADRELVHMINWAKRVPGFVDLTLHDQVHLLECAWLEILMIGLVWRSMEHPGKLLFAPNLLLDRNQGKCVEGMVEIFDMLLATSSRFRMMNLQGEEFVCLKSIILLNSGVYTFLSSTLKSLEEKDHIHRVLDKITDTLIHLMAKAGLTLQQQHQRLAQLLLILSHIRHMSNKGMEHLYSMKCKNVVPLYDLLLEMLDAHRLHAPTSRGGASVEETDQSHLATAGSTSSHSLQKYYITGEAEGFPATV
In short: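 An 8 h HeLa transcription-induction format with a GFP reporter under ERE control, read by fluorescence microscopy; single endpoint fitted positively with DMSO as baseline.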

[7] = target: Estrogen receptor (Homo sapiens) (UniProt P03372); test: OT_ERa_GFPERaERE_0120: Odyssey Thera (OT) 2-hour HeLa Transcription Induction Assay for Estrogen Receptor (AID 2283382)
In short: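 Two-hour compound treatment of HeLa cells preceded microscopy imaging of an inducible fluorescent reporter. Image-based quantification gave one endpoint, analysed for signal increase relative to DMSO controls.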

[8] = target: Retinoic acid receptor RXR-alpha (Homo sapiens) (UniProt P19793); test: OT_NURR1_NURR1RXRa_0480: Odyssey Thera (OT) 8-hour HEK293T Protein Complementation Assay for Nurr1/retinoid X receptor (RXR) (AID 2283385)
Sequence of Retinoic acid receptor RXR-alpha (Homo sapiens) (P19793 whole entry, looked up, the tested form may be a part): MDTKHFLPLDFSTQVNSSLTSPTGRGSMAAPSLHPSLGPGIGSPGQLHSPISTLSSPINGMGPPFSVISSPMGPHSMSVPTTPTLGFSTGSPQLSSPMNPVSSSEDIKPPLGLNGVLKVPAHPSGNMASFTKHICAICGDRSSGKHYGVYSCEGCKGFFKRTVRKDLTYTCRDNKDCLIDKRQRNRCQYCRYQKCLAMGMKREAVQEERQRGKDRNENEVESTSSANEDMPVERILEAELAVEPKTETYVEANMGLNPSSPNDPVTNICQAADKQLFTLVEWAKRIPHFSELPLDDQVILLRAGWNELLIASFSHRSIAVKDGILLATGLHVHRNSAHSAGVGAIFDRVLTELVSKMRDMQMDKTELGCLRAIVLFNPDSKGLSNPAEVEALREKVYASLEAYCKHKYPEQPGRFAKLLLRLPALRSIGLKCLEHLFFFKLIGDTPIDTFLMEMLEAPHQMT
In short: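 Gain in fluorescent complementation signal over DMSO, measured 8 hours after chemical dosing of human kidney HEK293T cells, indicated enhanced Nurr1–RXRα association.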

[9] = target: Retinoic acid receptor RXR-alpha (Homo sapiens) (UniProt P19793); test: OT_NURR1_NURR1RXRa_1440: Odyssey Thera (OT) 24-hour HEK293T Protein Complementation Assay for Nurr1/retinoid X receptor (RXR) (AID 2283386)
In short: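 Cell-based binding reporter: HEK293T cells, 24 h exposure, fluorescence-detected fragment complementation, DMSO as baseline.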

[10] = target: Peroxisome proliferator-activated receptor gamma (Homo sapiens) (UniProt P37231); test: OT_PPARg_PPARgSRC1_0480: Odyssey Thera (OT) 8-hour Protein-Complementation Assay for Peroxisome Proliferator-activated Receptor Gamma / SRC-1 Co-activator (AID 2283387);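 also: nuclear to cytoplasmic split Venus YFP fluorescence ratio reporting PPARg SRC-1 interaction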
Sequence of Peroxisome proliferator-activated receptor gamma (Homo sapiens) (P37231 whole entry, looked up, the tested form may be a part): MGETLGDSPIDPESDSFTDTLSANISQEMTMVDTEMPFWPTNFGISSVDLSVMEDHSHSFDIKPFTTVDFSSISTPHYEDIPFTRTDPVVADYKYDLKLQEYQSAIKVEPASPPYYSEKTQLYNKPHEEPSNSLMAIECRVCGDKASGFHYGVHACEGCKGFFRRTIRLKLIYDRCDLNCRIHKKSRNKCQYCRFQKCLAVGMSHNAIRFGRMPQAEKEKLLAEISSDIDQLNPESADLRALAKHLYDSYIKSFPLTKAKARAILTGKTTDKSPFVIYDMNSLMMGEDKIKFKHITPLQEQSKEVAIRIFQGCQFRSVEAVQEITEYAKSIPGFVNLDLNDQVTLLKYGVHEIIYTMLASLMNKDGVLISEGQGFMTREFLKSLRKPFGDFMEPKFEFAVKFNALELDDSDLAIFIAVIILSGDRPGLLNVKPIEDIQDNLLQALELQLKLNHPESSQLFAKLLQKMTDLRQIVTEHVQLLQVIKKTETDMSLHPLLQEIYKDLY
In short: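 HEK293T transiently transfected with PPARg and SRC-1 fused to Venus YFP fragments, compounds 8 h at 37C. Fixed, Draq5-stained cells imaged; nuclear/cytoplasmic 488 nm fluorescence ratio over at least 350 cells per image; gain fitted versus DMSO.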

[11] = target: Peroxisome proliferator-activated receptor gamma (Homo sapiens) (UniProt P37231); test: OT_PPARg_PPARgSRC1_1440: Odyssey Thera (OT) 24-hour Protein-Complementation Assay for Peroxisome Proliferator-activated Receptor Gamma/ SRC-1 Co-activator (AID 2283388)
In short: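 Cells carrying the PPARg/SRC-1 fragment-complementation reporter receive compound for 24 hours, are fixed and counterstained with Draq5, then imaged. Increased nuclear relative to cytoplasmic YFP fluorescence above DMSO baseline indicates binding activity.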

[12] = CEETOX_H295R_11DCORT: CeeTox H295R High-throughput Steroidogenesis Assay for 11-Deoxycortisol (11DCORT) (AID 2283432; active = hit-call score of the fitted dose curve at least 0.9, where 1 is the maximum; inactive = score below 0.9); conditions: actives raise or lower the signal
In short: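 H295R cells prestimulated 48 h with 10 uM forskolin, then exposed 48 h to chemical in 0.1% DMSO. 11-Deoxycortisol in medium quantified by HPLC-MS/MS after MTBE extraction; bidirectional fit versus DMSO. MTT viability read in same wells.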

[13] = CEETOX_H295R_OHPREG: CeeTox H295R High-throughput Steroidogenesis Assay for OH-Pregnenolone (OHPREG) (AID 2283434; active = hit-call score of the fitted dose curve at least 0.9, where 1 is the maximum; inactive = score below 0.9); conditions: actives raise or lower the signal
In short: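 H295R, 10 uM forskolin pre-stim 48 h; test chemical 48 h, 0.1% DMSO final. MTBE extraction, reverse-phase C18 HPLC-ESI+ MS/MS of medium. Gain/loss vs DMSO; viability by MTT in same wells.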

[14] = CEETOX_H295R_OHPROG: CeeTox H295R High-throughput Steroidogenesis Assay for OH-Progesterone (OHPROG) (AID 2283435; active = hit-call score of the fitted dose curve at least 0.9, where 1 is the maximum; inactive = score below 0.9;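 as to AC50: human adrenal H295R cells primed 48 h with 10 µM forskolin; 17alpha-hydroxyprogesterone secreted into medium measured by HPLC-MS/MS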); conditions: actives raise or lower the signal
In short: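 Human adrenocortical H295R cells, passage 10 or lower, were treated with chemical for 48 h after forskolin priming, and hormone output in the medium was quantified by LC-MS/MS.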

[15] = CEETOX_H295R_ANDR: CeeTox H295R High-throughput Steroidogenesis Assay for Androstenedione (ANDR) (AID 2283436; active = hit-call score of the fitted dose curve at least 0.9, where 1 is the maximum; inactive = score below 0.9;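 also: human H295R adrenal cells exposed for 48 h with androstenedione measured in medium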); conditions: actives raise or lower the signal
In short: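 48 h chemical exposure, H295R cells, DMEM/F12 + ITS+ and Nu-Serum. Medium androstenedione: MTBE extraction, C18 reverse-phase HPLC, ESI+ MS/MS. Fit bidirectional vs DMSO; MTT viability in same wells.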

[16] = CEETOX_H295R_CORTIC: CeeTox H295R High-throughput Steroidogenesis Assay for Corticosterone (CORTIC) (AID 2283437; active = hit-call score of the fitted dose curve at least 0.9, where 1 is the maximum; inactive = score below 0.9;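 also: corticosterone secreted into medium quantified by mass spectrometry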); conditions: actives raise or lower the signal
In short: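 48 h forskolin (10 uM) prestim, then 48 h chemical exposure, final DMSO 0.1%. Readout: corticosterone in medium by LC-MS/MS after MTBE extraction. Gain/loss fit vs DMSO; MTT viability in same wells.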

[17] = CEETOX_H295R_CORTISOL: CeeTox H295R High-throughput Steroidogenesis Assay for Cortisol (AID 2283438; active = hit-call score of the fitted dose curve at least 0.9, where 1 is the maximum; inactive = score below 0.9;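 also: cortisol secreted into medium quantified by LC-MS/MS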); conditions: actives raise or lower the signal
In short: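 Steroidogenesis in H295R, per modified OECD 456: 48 h forskolin (10 uM), then 48 h exposure, 0.1% DMSO. Cortisol by extraction and tandem MS; viability by MTT (570/650 nm); cytotoxic chemicals diluted and re-tested.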

[18] = target: Bile acid receptor (Homo sapiens) (UniProt Q96RI1); test: OT_FXR_FXRSRC1_1440: Odyssey Thera (OT) 24-hour HEK293T Protein-Complementation Assay for Farnesoid X receptor/SRC-1 Co-activator (AID 2283384)
Sequence of Bile acid receptor (Homo sapiens) (Q96RI1 whole entry, looked up): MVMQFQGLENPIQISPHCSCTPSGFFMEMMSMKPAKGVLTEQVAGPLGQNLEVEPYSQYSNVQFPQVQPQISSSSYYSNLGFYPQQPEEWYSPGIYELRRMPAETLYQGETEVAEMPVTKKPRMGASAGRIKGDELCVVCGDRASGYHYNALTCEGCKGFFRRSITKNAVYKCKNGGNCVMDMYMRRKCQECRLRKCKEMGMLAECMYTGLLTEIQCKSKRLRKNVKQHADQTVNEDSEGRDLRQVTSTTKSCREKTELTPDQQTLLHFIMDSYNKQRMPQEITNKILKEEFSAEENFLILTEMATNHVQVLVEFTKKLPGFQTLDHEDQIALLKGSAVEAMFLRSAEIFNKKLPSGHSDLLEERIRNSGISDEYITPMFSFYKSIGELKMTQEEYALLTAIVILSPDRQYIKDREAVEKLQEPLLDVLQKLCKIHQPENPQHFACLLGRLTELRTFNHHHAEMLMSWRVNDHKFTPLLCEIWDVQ
In short: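 Single endpoint, analysed for increased fluorescence against DMSO controls. HEK293T cells carrying FXR and SRC-1 linked to complementary reporter halves were exposed to chemicals for 24 h before reading.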

[19] = target: Bile acid receptor (Homo sapiens) (UniProt Q96RI1); test: OT_FXR_FXRSRC1_0480: Odyssey Thera (OT) 8-hour HEK293T Protein-Complementation Assay for Farnesoid X receptor/SRC-1 Co-activator (AID 2283383)
In short: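 Readings were taken 8 h after dosing HEK293T cells in a split-reporter complementation format pairing FXR with SRC-1. Increased fluorescence relative to DMSO-treated wells defined activity.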

Measured: AC50

CCCCC(CC)C(=O)OCCOCCOCCOC(=O)C(CC)CCCC (stereo not drawn)
inactive: [1] | [2] | [3] | [4] | [5] | [6] | [7] | [8] | [9] | [10] | [11] | [12] | [13] | [14] | [15] | [16] | [17]

Cc1nc(-c2ccccn2)ncc1C(=O)Nn1cc(C)c2cc(F)ccc21
inactive: [4] | [5] | [6] | [7] | [18] | [9] | [10] | [11]

CCOC(N)=O
inactive: [3] | [6] | [7] | [8] | [9]

OCCOCCOCCO
inactive: [2] | [3] | [4] | [5] | [6] | [7] | [8] | [9] | [10] | [11]
active: [1] 6.63 µM

OC(CCl)CCl
inactive: [1] | [5] | [6] | [7] | [8] | [9] | [11]

CC(C)c1nnc2ccc(-c3ocnc3-c3cc(F)ccc3F)cn12
inactive: [1] | [5] | [6] | [7] | [19] | [18] | [8] | [9] | [11] | [12] | [13] | [14] | [16] | [17]

c1ccc2ncccc2c1
inactive: [6] | [7] | [8] | [9] | [11]

CCCCCCCCCCCCCCO
active: [9] 74.3 µM
inactive: [5] | [6] | [7] | [8] | [9] | [10] | [11] | [13] | [14]

NC(=O)N(O)[C@@H]1COc2cc(OCc3ccccc3)ccc21
inactive: [5] | [6] | [7] | [19] | [18] | [8] | [9] | [10] | [11]

COCc1nnc(-c2ccc[n+]([O-])c2)n1-c1c(Cl)c(Cl)cc2[nH]c(=O)c(=O)[nH]c12
inactive: [5] | [6] | [7] | [19] | [8] | [9] | [11]

NNC(=O)c1ccncc1
inactive: [5] | [6] | [7] | [8] | [9] | [11]

CCOc1ccc2[nH]cc(C(=O)NCc3ccccc3)c(=O)c2n1
active: [14] 68.1 µM
inactive: [5] | [6] | [7] | [19] | [18] | [9] | [11] | [13]

O=c1[nH]cnc2c1ncn2[C@H]1CC[C@@H](CO)O1
inactive: [6] | [7] | [8] | [9] | [11]

Cn1c(=O)c2[nH]cnc2n(C)c1=O
inactive: [7] | [19] | [18] | [8] | [9] | [11]

CCCCCOC(C)=O
inactive: [6] | [7] | [8] | [9] | [10] | [11]

OC(Cn1cncn1)(Cn1cncn1)c1ccc(F)cc1F
inactive: [5] | [6] | [7] | [8] | [9] | [11]

O=C1CN(N=Cc2ccc([N+](=O)[O-])o2)C(=O)N1
inactive: [5] | [6] | [7] | [11]

CCCc1ccccc1
inactive: [5] | [6] | [7] | [8] | [9] | [10] | [11]

CCCCCCOC(=O)CC(CC(=O)OCCCCCC)(OC(=O)CCC)C(=O)OCCCCCC
inactive: [5] | [6] | [7] | [8] | [10] | [11]
